Records with an inconclusive call do not appear. Calls of active or inactive are those of the source. The call rests on the fitted dose curve; in most records, active means well fitted curve in the direction sought with a large enough effect; inconclusive means small, poorly fitted or top-dose-only effect, or another doubt; inactive means no such curve, though single readings can be large; an effect the other way counts as inactive or inconclusive.
Key:
[1] = Quantitative High-Throughput drug screen in 47 multiple myeloma cell lines against the NCATS MIPE library collection: NCIH929_DSMZ cell viability assay (AID 1918978); further: nearly all actives have a fitted effect of over 35% in size; further: potency means the concentration at half of the fitted maximal effect
Summary of the method: (§1)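 qHTS format: cells plated (500/well), pin-dosed with MIPE 4.0 compounds, kept 48 h at 37 °C. Readout was CellTiter-Glo luminescence, median RLU.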

[2] = Quantitative High-Throughput drug screen in 47 multiple myeloma cell lines against the NCATS MIPE library collection: OCIMY1_PLB cell viability assay (AID 1918979); further: nearly all actives have a fitted effect of over 35% in size; further: potency means the concentration at half of the fitted maximal effect; on viability: series mostly up to about 46 µM
Summary of the method: as §1

[3] = Quantitative High-Throughput drug screen in 47 multiple myeloma cell lines against the NCATS MIPE library collection: MM1S_ATCC cell viability assay (AID 1918980); further: nearly all actives have a fitted effect of over 45% in size; further: potency means the concentration at half of the fitted maximal effect
Summary of the method: as §1

[4] = Quantitative High-Throughput drug screen in 47 multiple myeloma cell lines against the NCATS MIPE library collection: MM1R_ATCC cell viability assay (AID 1918981); further: nearly all actives have a fitted effect of over 35% in size; further: potency means the concentration at half of the fitted maximal effect
Summary of the method: as §1

[5] = Quantitative High-Throughput drug screen in 47 multiple myeloma cell lines against the NCATS MIPE library collection: LP1_DSMZ cell viability assay (AID 1918982); further: nearly all actives have a fitted effect of over 35% in size; further: potency means the concentration at half of the fitted maximal effect
Summary of the method: as §1

[6] = Quantitative High-Throughput drug screen in 47 multiple myeloma cell lines against the NCATS MIPE library collection: KMS28PE_JCRB cell viability assay (AID 1918983); further: nearly all actives have a fitted effect of over 35% in size; further: potency means the concentration at half of the fitted maximal effect
Summary of the method: as §1

[7] = Quantitative High-Throughput drug screen in 47 multiple myeloma cell lines against the NCATS MIPE library collection: SKMM1_PLB cell viability assay (AID 1919863); details: SKMM1 myeloma viability, CellTiter-Glo ATP, 48 h; viability: hits give low values; further: nearly all actives have a fitted effect of over 35% in size; further: potency means the concentration at half of the fitted maximal effect; on viability: series mostly up to about 46 µM
Summary of the method: as §1

[8] = Quantitative High-Throughput drug screen in 47 multiple myeloma cell lines against the NCATS MIPE library collection: U266_ATCC cell viability assay (AID 1919864); further: nearly all actives have a fitted effect of over 35% in size; further: potency means the concentration at half of the fitted maximal effect
Summary of the method: as §1

[9] = Quantitative High-Throughput drug screen in 47 multiple myeloma cell lines against the NCATS MIPE library collection: XG6_PLB cell viability assay (AID 1919865); further: nearly all actives have a fitted effect of over 40% in size; further: potency means the concentration at half of the fitted maximal effect
Summary of the method: as §1

[10] = Quantitative High-Throughput drug screen in 47 multiple myeloma cell lines against the NCATS MIPE library collection: OCIMY7_PLB cell viability assay (AID 1918987); further: potency means the concentration at half of the fitted maximal effect; nearly all actives have a fitted effect of over 65% in size
Summary of the method: as §1

[11] = Quantitative High-Throughput drug screen in 47 multiple myeloma cell lines against the NCATS MIPE library collection: MOLP8_DSMZ cell viability assay (AID 1918977); further: nearly all actives have a fitted effect of over 45% in size; further: potency means the concentration at half of the fitted maximal effect
Summary of the method: as §1

[12] = Quantitative High-Throughput drug screen in 47 multiple myeloma cell lines against the NCATS MIPE library collection: OCIMY5_PLB cell viability assay (AID 1918988); further: potency means the concentration at half of the fitted maximal effect; nearly all actives have a fitted effect of over 65% in size
Summary of the method: as §1

[13] = Quantitative High-Throughput drug screen in 47 multiple myeloma cell lines against the NCATS MIPE library collection: OPM1_PLB cell viability assay (AID 1918989); further: nearly all actives have a fitted effect of over 40% in size; further: potency means the concentration at half of the fitted maximal effect
Summary of the method: as §1

[14] = Quantitative High-Throughput drug screen in 47 multiple myeloma cell lines against the NCATS MIPE library collection: L363_DSMZ cell viability assay (AID 1918984); further: nearly all actives have a fitted effect of over 40% in size; further: potency means the concentration at half of the fitted maximal effect
Summary of the method: as §1

[15] = Quantitative High-Throughput drug screen in 47 multiple myeloma cell lines against the NCATS MIPE library collection: KMS34_JCRB cell viability assay (AID 1918985); further: nearly all actives have a fitted effect of over 40% in size
Summary of the method: as §1

[16] = Quantitative High-Throughput drug screen in 47 multiple myeloma cell lines against the NCATS MIPE library collection: KMS26_JCRB cell viability assay (AID 1918975); further: nearly all actives have a fitted effect of over 45% in size; further: potency means the concentration at half of the fitted maximal effect
Summary of the method: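 Luminescent ATP measurement with CellTiter-Glo gives viability, scaled between DMSO-only wells (100%) and media-only wells (0%). Cells, 500 per well, faced library compounds for 48 hours at 37C.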

[17] = Quantitative High-Throughput drug screen in 47 multiple myeloma cell lines against the NCATS MIPE library collection: MMM1_PLB cell viability assay (AID 1918976)
Summary of the method: as §1

Cc1ccccc1C(C(=O)NC1CCCC1)N(C(=O)Cn1cnc2ccccc21)c1cccc(F)c1 (stereo unspecified)
active: Potency [1] 18.7 µM | Potency [3] 18.7 µM | Potency [5] 3.32 µM | Potency [7] 10.5 µM | Potency [8] 23.5 µM
inactive: Potency [2] | Potency [4] | Potency [6] | Potency [9]

C[C@]1(c2nc3c(C(N)=O)cccc3[nH]2)CCCN1
active: Potency [1] 23.5 µM | Potency [3] 4.69 µM | Potency [10] 5.26 µM
inactive: Potency [4] | Potency [6]

Nc1nccc(-c2ccc3noc(-c4ccc(Cl)cc4)c3c2)n1
active: Potency [1] 20.9 µM | Potency [3] 16.6 µM | Potency [10] 20.9 µM | Potency [12] 18.7 µM | Potency [9] 2.64 µM
inactive: Potency [11] | Potency [2] | Potency [6] | Potency [13]

CCC(C)n1ncn(-c2ccc(N3CCN(c4ccc(OC[C@H]5CO[C@](Cn6cncn6)(c6ccc(Cl)cc6Cl)O5)cc4)CC3)cc2)c1=O (stereo partly specified)
active: Potency [2] 4.18 µM | Potency [6] 14.8 µM | Potency [12] 2.96 µM | Potency [7] 14.8 µM
inactive: Potency [1] | Potency [3] | Potency [8]

Cc1n[nH]c(C)c1Cc1sc2c(c1C(=O)N1C[C@H](O)CO1)c(=O)n(C)c(=O)n2CC(C)C
active: Potency [11] 0.935 µM | Potency [3] 11.8 µM | Potency [6] 16.6 µM
inactive: Potency [1] | Potency [2] | Potency [4] | Potency [14] | Potency [15] | Potency [9]

CC1(C)Cc2c(-c3ccccc3)c(-c3ccc(Cl)cc3)c(CC(=O)O)n2C1
active: Potency [11] 20.9 µM | Potency [2] 23.5 µM | Potency [3] 26.4 µM | Potency [7] 20.9 µM | Potency [8] 18.7 µM | Potency [9] 18.7 µM

NC(N)=NC(=O)c1nc(Cl)c(N)nc1N
inactive: Potency [11] | Potency [2] | Potency [5] | Potency [8]
active: Potency [1] 9.35 µM | Potency [3] 20.9 µM | Potency [9] 7.43 µM

O=C(Nc1nc2ccccc2n1CCN1CCOCC1)c1cccc([N+](=O)[O-])c1
active: Potency [16] 29.6 µM | Potency [3] 9.35 µM | Potency [4] 18.7 µM | Potency [10] 1.87 µM | Potency [12] 5.9 µM | Potency [8] 14.8 µM | Potency [9] 1.32 µM

COc1cc(Oc2ccnc3cc(OC)c(OC)cc23)ccc1NC(=O)NC(C)c1nccs1 (stereo unspecified)
inactive: Potency [11] | Potency [1] | Potency [8]
active: Potency [4] 18.7 µM | Potency [12] 16.6 µM | Potency [13] 20.9 µM

COc1ccc2c3n(c(=NC(=O)c4cccnc4)nc2c1OC)CCN3
active: Potency [16] 11.8 µM | Potency [11] 2.64 µM | Potency [1] 1.87 µM | Potency [3] 2.64 µM | Potency [4] 5.9 µM | Potency [6] 5.9 µM | Potency [12] 3.72 µM | Potency [7] 0.148 µM | Potency [9] 0.59 µM

CCc1cc(Nc2nccc(-c3c(-c4ccc(OC)c(C(=O)Nc5c(F)cccc5F)c4)nc4ccccn34)n2)c(OC)cc1N1CCC(N2CCN(S(C)(=O)=O)CC2)CC1
active: Potency [1] 7.43 µM | Potency [6] 26.4 µM | Potency [13] 14.8 µM

CCOc1ccn(-c2ccc(F)cc2)c(=O)c1C(=O)Nc1ccc(Oc2ccnc(N)c2Cl)c(F)c1
inactive: Potency [16] | Potency [2]
active: Potency [3] 16.6 µM | Potency [12] 8.33 µM | Potency [9] 11.8 µM

NC(=O)c1ccc(I)c([N+](=O)[O-])c1
active: Potency [1] 8.33 µM | Potency [3] 18.7 µM | Potency [4] 23.5 µM | Potency [13] 23.5 µM
inactive: Potency [2] | Potency [5] | Potency [6] | Potency [15] | viability [7] 102%

Cc1c(C)c2c(c(C)c1O)CCC(C)(COc1ccc(CC3SC(=O)NC3=O)cc1)O2 (stereo unspecified)
inactive: Potency [11] | Potency [2] | Potency [4] | Potency [5] | Potency [6] | Potency [13] | viability [7] 114% | Potency [8]

NC(=O)c1cnccn1
inactive: Potency [1] | Potency [2] | Potency [4] | Potency [5] | Potency [6] | viability [7] 112%

O=c1ncn2nc(Sc3ccc(F)cc3F)ccc2c1-c1c(Cl)cccc1Cl
inactive: Potency [2] | Potency [6]
active: Potency [1] 18.7 µM | Potency [4] 16.6 µM | Potency [14] 18.7 µM | Potency [13] 16.6 µM | Potency [8] 20.9 µM | Potency [9] 13.2 µM

CN(C)C(=O)c1ccc(S(=O)(=O)c2ccc(NC(=O)[C@@](C)(O)C(F)(F)F)c(Cl)c2)cc1
inactive: Potency [11] | Potency [2] | viability [7] 99.9% | Potency [8]
active: Potency [17] 8.33 µM | Potency [4] 14.8 µM | Potency [12] 20.9 µM

Cc1cc(SCc2sc(-c3ccc(C(F)(F)F)cc3)nc2C)ccc1OCC(=O)O
inactive: Potency [1] | Potency [2] | Potency [4] | Potency [5] | Potency [15] | Potency [9]
active: Potency [10] 20.9 µM | Potency [12] 3.72 µM | Potency [7] 16.6 µM

COc1ccc(-c2c(-c3ccc(O)cc3O)n[nH]c2C)cc1
active: Potency [17] 42.9 µM | Potency [1] 19.1 µM | Potency [4] 38.2 µM | Potency [13] 30.3 µM
inactive: Potency [2] | Potency [3] | Potency [6] | Potency [15] | viability [7] 137% | Potency [8]

N#CC[C@H](C1CCCC1)n1cc(-c2ncnc3[nH]ccc23)cn1
active: Potency [3] 4.18 µM | Potency [12] 20.9 µM | Potency [13] 6.62 µM | Potency [7] 6.62 µM | Potency [8] 18.7 µM
inactive: Potency [11] | Potency [1] | Potency [2]

CCCn1c(=O)c2[nH]c(C34CC5CC3C[C@@H](C5)C4)nc2n(CCC)c1=O
inactive: Potency [1] | Potency [2] | Potency [13] | Potency [8]
active: Potency [4] 11.8 µM | Potency [5] 11.8 µM | Potency [6] 20.9 µM

CCCc1nc2c(C)cc(-c3nc4ccccc4n3C)cc2n1Cc1ccc(-c2ccccc2C(=O)O)cc1
inactive: Potency [11] | Potency [1] | Potency [2] | Potency [4] | Potency [5] | Potency [6] | Potency [15] | Potency [13] | viability [7] 142%
active: Potency [3] 26.4 µM | Potency [9] 23.5 µM

O=C(c1cc(Cc2n[nH]c(=O)c3ccccc23)ccc1F)N1CCN(C(=O)C2CC2)CC1
inactive: Potency [11] | Potency [15] | viability [7] 93.3%
active: Potency [3] 23.5 µM | Potency [10] 2.64 µM | Potency [9] 13.2 µM

Cc1cc(Nc2nc(N[C@@H](C)c3ncc(F)cn3)ncc2Cl)n[nH]1
active: Potency [16] 26.4 µM | Potency [3] 3.32 µM | Potency [4] 26.4 µM | Potency [6] 20.9 µM | Potency [12] 7.43 µM | Potency [13] 18.7 µM | Potency [8] 9.35 µM | Potency [9] 2.96 µM
inactive: Potency [2]

CCN(CC)CCCC(C)Nc1nc(C)cc(Nc2ccc3nc(C)cc(N)c3c2)n1 (stereo unspecified)
inactive: Potency [5] | Potency [6] | Potency [15] | viability [7] 123%
active: Potency [1] 16.6 µM

COc1cc(Nc2ncc3c(n2)-c2ccc(Cl)cc2C(c2c(F)cccc2OC)=NC3)ccc1C(=O)O
inactive: Potency [1] | Potency [2] | Potency [4] | Potency [5] | viability [7] 78.9% | Potency [8]

NC(=O)c1ccc(-c2nc(-c3ccc4c(c3)OCCO4)c(-c3ccccn3)[nH]2)cc1
inactive: Potency [11] | Potency [1] | Potency [2] | Potency [4] | viability [7] 112%
active: Potency [14] 20.9 µM | Potency [12] 18.7 µM | Potency [9] 8.33 µM

Cc1cnc(Nc2ccc(OCCN3CCCC3)cc2)nc1Nc1cccc(S(=O)(=O)NC(C)(C)C)c1
inactive: Potency [16] | Potency [1] | Potency [2] | Potency [4] | Potency [5] | Potency [9]

CCn1c(-c2nonc2N)nc2c(C#CC(C)(C)O)ncc(OC[C@H]3CCCNC3)c21
active: Potency [1] 0.0209 µM | Potency [2] 4.18 µM | Potency [3] 0.0264 µM | Potency [4] 0.0418 µM | Potency [6] 0.296 µM | Potency [10] 8.33 µM | Potency [8] 23.5 µM | Potency [9] 18.7 µM

CCCS(=O)(=O)Nc1ccc(F)c(C(=O)c2c[nH]c3ncc(-c4ccc(Cl)cc4)cc23)c1F
active: Potency [17] 26.4 µM | Potency [3] 7.43 µM | Potency [5] 16.6 µM | Potency [10] 5.9 µM | Potency [12] 13.2 µM | Potency [8] 5.26 µM | Potency [9] 2.96 µM
inactive: Potency [14]

— PubChem BioAssay (NCATS)
